The whole screen tested about 53,000 sequences, of which about 3,700 (7%) were called active. This is one part of a sample in which actives are shown more often than they occur. Values without a mark were called inactive.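 How the source made its calls: active means gene knockdowns whose robust z-score for IL-1 alpha signal is at least 2 or at most -2, so actives lie on both sides; inactive means the rest.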
test: Components of the Cytosolic LPS Sensing Pathway: Gene Identification via Genome-wide siRNA Screen; conditions: RAW264.7 macrophages, IL-1a HTRF, actives lie on both sides, screened at 100 nM (by protocol), cells primed 5 h with Pam3CSK4 first;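 further: robust z of the log signal after scaling to non-targeting control siRNA wells of the plate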
Method in brief: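 Mouse macrophage line RAW264.7 is transfected with siRNA (100 nM final), grown 48h, primed with TLR ligand Pam3CSK4 5 h and given intracellular LipidA 24 h. IL-1a in supernatant is read by HTRF and viability by luminescence.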

Sequence	z-score
GCAUCCCGACUACAAGUACTT against Sox21	-2.06 (active)
GGUGGAAGAGGUCAAAUAATT against Denr	1.05
GGACUUUGAAAAGAGAAUUTT against Polb	-0.213
GGAAUUCUACCUGAAAAUCTT against Arel1	0.122
GGUCCUCUGGUUCAACAUUTT against Olfr638	-0.405
GGUACCUCUGUAUUCAGCCTT against Olfr121	0.78
CGCGGUGGAGCUUCGAGAATT against Nrtn	0.374
CAGGGCAAGGUGAUAUCUGTT against Olfr1411	-0.428
GCACCAAACCAAUAUUAGUTT against Epb41l3	1.13
CCAAGAUUAACCAUAACACTT against Mrpl50	0.017
GGAGAUUUACUCACAGUUCTT against Kcnip4	1.26
GGACUAAGAUUUGUGUUAGTT against Ccdc127	2.15 (active)
GGUGCUGUUGAAUUGUGGGTT against Wdr77	-0.366
GCACUUUACGAGUAUGUAATT against Gnl1	-1.74
GGACUUUCGAGACAAGCUGTT against Barhl1	-1.21
GGUCAAAGGUGAAGAGAAATT against Chgb	1.43
GCUCUCAUCAGACUUCGAGTT against Zfp202	0.0887
GCAAUUGAAAGUGAACAAUTT against Olfr1360	-0.935
GCAACUAUACUGGACAAUUTT against Olfr328	-1.19
GGUCGGCCAAUUACAAUGUTT against Eml4	2.16 (active)
GGAAGACUACAUAAGAGACTT against Cxcl9	0.103
CCUAUGCUUUUUUGUAAGATT against Il13ra2	0.126

Sequence	z-score
GGGCUAAAGUUGAUAAUAATT against Psmc3	-2.02 (active)
GCGAUGAGAUUGUUGCUGUTT against Ttc33	2.32 (active)
GGAAGAAGUCUGAUACAUCTT against Samd5	0.572
GGUCAGGUCUUUUUAUACATT against Zfp354a	2.56 (active)
GCGGAAGUCGACCUUUGAUTT against Cd164	-0.238
CGACCAGCCAUGGUACAAATT against Ptprd	-0.83
GCCAUUUUAGAGCAGAUCCTT against Rundc3a	-2.33 (active)
GGACUUUUCUGCUAUUUACTT against Kcnh2	-0.471
CCCAGAUGAACAAAUGACCTT against Tceanc	0.582
GCUGGAACUUAGUGUUCAGTT against Kat6b	1.45
GGGCAAAUGAUAUAAGGAUTT against Ndufa12	-0.585
CCAUCUCAUUCCUUACCAGTT against Gm4736	-1.79
GGGCCUCCUUCUCAUCAUUTT against Scarf2	0.9
CGACAGAGUGAAAAUUAAGTT against Setd3	-0.937
CGGUCCUGAAUGAUCCUACTT against Gp2	0.969
GUCUUCCCUCAUCCUUUGATT against Cox8a	0.902
GCAAUCUAUAAGAGGUACATT against Axin2	1.79
GGCAAUAUGUCGUAUGUAATT against Sfmbt2	-2.13 (active)
GGAUGAAAAUCUCUGUCCUTT against Trpa1	0.604
CCAGCGAUCUUCCCAUUCUTT against Ccr8	-0.844
GGUUUCUUUGCCUACCCAGTT against Prrc2b	-1.13
GGGCAUAUUCAAACUUGUGTT against Elf2	-1.68

Sequence	z-score
GGCUUUUAUAGCUAAGGUUTT against Spc25	-2.18 (active)
GGCUCAACGGGAUUACUUUTT against Pgd	-0.578
GGUGAAGGUGCCUUCCAAATT against Il27ra	2.91 (active)
GGAAAGUGUUCUCUACAUGTT against Olfr1093	0.878
GGAUUUCCCAUCAAAGACGTT against Serpinf2	0.155
GGAUGGCAUGUCCUUCCAATT against Elf3	2.85 (active)
GGCCCAUGAUCCAUUUUGGTT against Prnp	-2.07 (active)
GCUCUGCUGUGUUAUAUGGTT against C330011M18Rik	0.144
GCUUUGAGAACCUUGGUAATT against Rab9b	-0.652
GCUGUAAGCCAAUUAACAUTT against Emp1	1.06
GCCUCUUCAAUCACAUUUATT against Atp6v0a4	3.27 (active)
GGAGACAACAACAAGACAUTT against Tbk1	3.12 (active)
CCAUAAAUGAGUCUUCAUUTT against Bnip5	-0.0535
GGAAAUCACAUUGUCCUGCTT against 3010003L21Rik	1.13
GGAUCUCGAAGUUACUGCATT against Dnajc5b	1.77
GACAAGGUGCCAUACCAUUTT against Olfr351	-0.373
GGAUCUUCAGGAAAACAGATT against Fam181b	-0.955
CGUGGUUGAACUUUGUCCGTT against C1qtnf12	-0.569
GGGAGACCCAAUGUCAUCATT against Dtx3	-1.25
GGUUGUUGUGACCUUCCUGTT against Bod1	-2.65 (active)
CCACUUUAGCUCCUUUAAGTT against Tet3	-0.438
GCUACUCAGUCUUUACUAUTT against Telo2	-2.14 (active)

Sequence	z-score
GGAACUUCUCAAAAGGCUGTT against Tspoap1	-0.0418
GGCAGACAAGUUGUUAAAATT against Nusap1	-0.913
GGAGAACAAAGAUUUCGUGTT against Lhfpl4	-0.897
GGUUGUGUUUACCAUGAAGTT against Rps6ka6	0.684
CCCACAGAAUCACUCCAAGTT against Utp14a	-0.211
GGUAGAGGUGGAAUGUAGCTT against Qprt	1.36
GGCCUGCUACUUUUGAUGCTT against Olfr166	0.0524
GGCCAUCUCUUCUACUGUATT against Glt28d2	0.0935
CGAUCCUCAUCUUUAUAUATT against Agbl1	-0.33
GGACUGCUGGGAGAACUUUTT against Zcchc3	0.76
CCCUAAUCUGGUGAACGAUTT against Mfap5	-1.05
GGAAUGGGAUUACACCUACTT against Mymk	2.67 (active)
GCCAAUUUUGAACCACUACTT against Itga8	-0.56
GCUGGAGGACUCAUGUUCATT against Dimt1	-0.0153
GGAUGAUAUCUCAGUCAUGTT against Sult2a8	0.462
CGUGUCAUACAGGUGUGGUTT against Lhx8	2.11 (active)
GCAGAGAUAAAUUGGAAAGTT against Art2b	0.292
GGAAACACCAUGAAGAUGATT against Atpif1	-0.0257
GGAGAAAGAGAUUCCUAUUTT against Triap1	-0.818
GGAAGAUAACCAUUUUGAATT against Setd4	-0.777
GGAGUUGAAUGGCUCUGGATT against Usp26	-2.11 (active)
GGGAAUUGAUGAAAGCUCUTT against Gigyf2	-0.369

Sequence	z-score
GCGAUCAAAAUUGUGUCACTT against Minar2	-0.776
GGAUGAUGUGAUGAAGAUCTT against Fgfr4	-0.0955
GGAGUUUCACCAGAAGGCUTT against Ttc24	1.63
GGCAAAAAUUUUUUCAUGCTT against Abcb4	-0.47
CCAGCCAUAUCAACCGUAUTT against Lzts3	0.084
GGUGUGUGAAAUCACUCACTT against Oxnad1	0.303
GCAGUGCGAUUGCUUACAGTT against Tube1	1.07
CAAUAACACUGGUGCCGACTT against Adam34l	1.73
GCAUGUGUCAAGAUGUCUGTT against Tec	1.36
GGACAGAUAGGAUUAGAGATT against Igfbp5	0.215
GGCUCUCAGUGCCAUCAUUTT against Stk40	-0.858
GGACUUCAUGGGUCGCUUUTT against Gstm2	-0.185
GGGCAUCAGCUAUUAAAGATT against Tpmt	0.488
GGGAGAGGACGACAUUUACTT against Otx2	0.645
GUGAAGAAAGCACUGUUGATT against Olfr978	0.387
GUGUGAACAGAGGCAGAAATT against Xlr3a	-2.46 (active)
CGUGAUGCUGUAAAUAGUUTT against AI606181	-0.485
CCUAAAUUUGAGGUAACCUTT against Zbtb21	0.571
GGAGUUCCUCAUGAAGAUGTT against Tmem241	-1.27

From PubChem BioAssay AID1508600 (Functional Genomics Laboratory (NCATS/FGL), 2020)
